Screens from PubChem.
CHRM4 antagonist – CHRM4 antagonism in calcium assay; CHO-hM4 cells, ACh EC80, Fluo-8 calcium fluorescence; hit rate 0.73% among 360,000; P08173; inhibition, % at 3 µM;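 active means inhibition above its plate's cutoff, the mean inhibition of sample wells plus 3 SD, cut at about 27% in these data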;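 further: 0% = acetylcholine EC80 with DMSO and 100% = DMSO without agonist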
Target sequence (P08173 whole entry, looked up): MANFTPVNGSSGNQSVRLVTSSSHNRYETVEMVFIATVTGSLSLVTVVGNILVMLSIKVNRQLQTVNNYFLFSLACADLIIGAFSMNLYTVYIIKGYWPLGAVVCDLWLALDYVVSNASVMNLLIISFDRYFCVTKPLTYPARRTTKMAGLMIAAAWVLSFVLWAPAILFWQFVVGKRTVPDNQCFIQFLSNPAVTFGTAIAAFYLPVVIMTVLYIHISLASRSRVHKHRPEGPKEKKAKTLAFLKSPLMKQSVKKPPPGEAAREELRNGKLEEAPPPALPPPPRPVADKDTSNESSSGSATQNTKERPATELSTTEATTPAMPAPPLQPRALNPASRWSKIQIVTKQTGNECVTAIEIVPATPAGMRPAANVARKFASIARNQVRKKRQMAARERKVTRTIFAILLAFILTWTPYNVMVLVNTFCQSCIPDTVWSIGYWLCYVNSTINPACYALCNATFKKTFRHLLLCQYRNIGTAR
M4 PAM – positive allosteric modulators of human muscarinic M4 receptor | P08173 | CHO-K1 hM4/Gqi5, Fluo-8 calcium fluorescence, ACh EC20; 0% = ACh EC20, 100% = maximal ACh | activation, % at 3 µM | hit rate 0.4% among 360,000 | AID 624126;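 active means activation above its plate's cutoff, the mean activation of sample wells plus 3 SD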
M1 PAM – potentiates human M1 receptor response to acetylcholine | CHO-K1 hM1, Fluo-8 calcium fluorescence, ACh EC20; 0% = ACh EC20, 100% = maximal ACh | P11229 | hit rate 0.088% among 360,000 | activation, % at 3 µM; in the data active means activation above about 19%, passing the limit was not always enough
M4 ag – agonists of human muscarinic M4 receptor (CHRM4); activation, % at 3 µM; CHO-K1 hM4/Gqi5, Fluo-8 calcium fluorescence; vehicle 0%, full acetylcholine response 100%; hit rate 0.14% among 360,000; AID 624127; P08173;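 active means activation above the run mean over all test wells plus 3 SD, cut at about 32% in these data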;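 further: peak over basal fluorescence ratio per well then scaled between controls; 0% = DMSO wells and 100% = acetylcholine at EC100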
M1 antag – antagonists of human M1 muscarinic receptor; inhibition, % at 3 µM; hit rate 1.3% among 360,000; CHO-K1 hM1, Fluo-8 calcium fluorescence, ACh EC80 antagonist;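 active means percent inhibition above its own plate's cutoff, namely the mean of that plate's compound wells plus 3 SD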;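 further: peak over basal fluorescence ratio during 140 s after agonist addition; 0% = ACh EC80 plus DMSO and 100% = DMSO alone without agonist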
CHRM1 agonist – agonists of human M1 muscarinic receptor; P11229; activation, % at 3 µM; CHO-K1 hM1, Fluo-8 calcium fluorescence, agonist mode; 0% DMSO, 100% acetylcholine EC100; AID 588814; hit rate 0.33% among 360,000;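 active means activation above the run's mean compound activation plus 3 SD, cut at about 16% in these data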;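 further: peak over basal fluorescence ratio within a 140 s kinetic read after compound addition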
Active calls of the source: *; . = no result shown. This is a sample that favours compounds with a hit; in the whole collection about 2.2% have one here.

SMILES | CHRM4 antagonist | M4 PAM | M1 PAM | M4 ag | M1 antag | CHRM1 agonist
c1ccc2c(c1)nc1n2CCN1 | -4 | 15 | 6 | 1 | -6 | -4
COc1cccc(NC(=O)c2cc(=O)c3ccccc3o2)c1 | -2 | -19 | 13 | 3 | -10 | -1
OC(CCCN1CCCCC1)(c1ccccc1)c1ccc(C(F)(F)F)cc1 (configuration not stated) | 50* | -11 | -30 | 5 | 82* | -3
C(=C\c1ccccc1)/CN1CCN(C(c2nnnn2C2CCCCC2)C2CC2)CC1 (configuration not stated) | -5 | -4 | -12 | 1 | -12 | -5
O=C(NCc1ccccc1)C(c1ccc(F)cc1)N(Cc1cccs1)C(=O)c1cnccn1 (configuration not stated) | 2 | -1 | -6 | 13 | 11 | 2
Cc1nc2c(C(=O)NCCc3ccccc3Cl)c[nH]n2c(=O)c1Cl | 0 | 14 | 8 | -2 | 2 | -3
O=C1C(=O)N(C/C=C/c2ccccc2)c2ccccc21 | -1 | 4 | 17 | 3 | -17 | 24*
O=C(Nc1ccc2c(c1)OCCO2)C(c1cc2ccccc2o1)N1CCN(C/C=C/c2ccccc2)CC1 (configuration not stated) | -12 | 0 | -25 | 4 | 36* | -3
COC(=O)c1ccc(C23CC4(C2)[C@H](CN(C)[C@@H]4c2ccccc2)C3c2ccc(Cl)nc2)cc1 (some centres not stated) | 15 | -17 | -35 | 4 | 70* | -7
CCCCOc1ccc(Br)cc1/C(C)=N/NC1=NCCN1 | 35* | -23 | -22 | 3 | 73* | -4
CCOC(=O)[C@@H]1[C@H]2COc3cc(OC)ccc3[C@H]2N2C(=O)N(c3ccc(C(F)(F)F)cc3)C(=O)[C@]12C | 9 | -9 | -21 | 17 | 41* | 4
COCCN(C(=O)COC(=O)c1ccccc1Oc1ccccc1)c1c(N)n(Cc2ccccc2)c(=O)[nH]c1=O | 2 | 6 | 18 | 1 | -15 | -2
COc1ccc(Cn2nnnc2C(C(C)C)N2CCc3ccccc32)cc1 (configuration not stated) | 3 | -4 | 4 | 0 | 0 | -4
Cn1ncc(Br)c1C(=O)NC1CCCCCCC1 | -3 | 5 | -1 | 1 | 0 | -4
Cc1ccc(C(=O)NCCN2C3=NC[C@H](C)N3C[C@H]2Cc2ccc(O)cc2)cc1Br | 8 | -3 | -20 | 2 | 17 | -9
Cc1ccc(C)c(Cn2nnc(C(=O)Nc3ccc4c(c3)OCCO4)c2N)c1 | -4 | 7 | 5 | 23 | 8 | 28*
O=C(O)C(c1ccccc1)C(O)C1CC=CCC1 (configuration not stated) | 5 | 6 | 1 | 2 | -7 | 0
Brc1cnc(N2CCCCC2)nc1N1CCOCC1 | -4 | 6 | -3 | 3 | 3 | -5
O=C1N(c2ccccc2)C[C@@H]2C[C@@H](c3cccs3)N3CCC[C@@]123 | 20 | -36 | -26 | 0 | 90* | -9
O=C(Nc1ccc(Cl)c(Cl)c1)Nc1ccon1 | 11 | -8 | -15 | 20 | 24* | 4
CNC(=S)N1N=C(c2ccc(OC)cc2)CC1c1ccccc1Cl (configuration not stated) | -3 | -31 | -22 | 5 | 34* | -8
O=C(NNC(=O)c1ccncc1)Nc1ccccc1 | 1 | -4 | 12 | 0 | -6 | -3
NNC(=O)c1ccc(CSc2cccc3cccnc23)cc1 | -3 | -1 | 11 | 1 | 0 | 29*
C(=C\c1ccccc1)/CN1CCN(C(c2cccc3ccccc23)c2nnnn2C2CCCC2)CC1 (configuration not stated) | 96* | -16 | -20 | 1 | 95* | 0
CCOC(=O)N(C)c1c(CC)nc2c(OCc3ccc(F)c(F)c3)cccn12 | 7 | -1 | -7 | -2 | 12 | -10
SMILES | CHRM4 antagonist | M4 PAM | M1 PAM | M4 ag | M1 antag | CHRM1 agonist
O=C(NCc1cccc(Br)c1)c1cc(-c2ccccc2)nn1CC1CC(c2cccnc2)=NO1 (configuration not stated) | -10 | -9 | -11 | 14 | 7 | -7
C#CCNC(=O)C[C@@H]1C[C@@]2(C(=O)OC)CCCCC=C2N(Cc2ccco2)C1=O | -2 | 6 | . | 1 | . | .
CCN1C(=NCc2ccco2)N[C@@H](c2cccc(C(F)(F)F)c2)C(C(=O)OC)=C1C | 27* | 2 | 6 | 3 | 2 | -7
O=C(NC1CCCC1)C(c1ccc(Cl)cc1)N(Cc1ccc(F)cc1)C(=O)CCl (configuration not stated) | -8 | -5 | 4 | 5 | -9 | -5
COc1ccc(C(c2nnnn2C2CCCCC2)N2CCN(C/C=C/c3ccccc3)CC2)cc1 (configuration not stated) | 31* | -16 | -26 | 1 | 87* | -7
CCCCCC[N+](C)(C)CC/C=C1/c2ccccc2Sc2ccc(Cl)cc21 | 99* | -59 | -24 | -1 | 99* | -7
CCOC(=O)C1(CCOc2ccccc2)CCN(Cc2ccccc2O)CC1 | -8 | 0 | 7 | 3 | -15 | -4
Cc1cccc(OCC(=O)N(Cc2ccccc2)c2c(N)n(Cc3ccccc3)c(=O)[nH]c2=O)c1 | 0 | 7 | 23* | 1 | -16 | 8
Cc1cccc(NC(=O)C2CCN(S(=O)(=O)c3c(C)c(C)cc(C)c3C)CC2)n1 | 5 | -11 | -12 | 11 | 12 | -5
CC(COc1ccccc1)OC(=O)Nc1ccccc1 (configuration not stated) | -5 | 1 | -2 | -2 | -3 | -9
CCOC(=O)N1CCN(Cc2nc3cc(NC(=O)c4cccs4)ccc3n2CC)CC1 | 2 | -8 | -6 | 8 | 5 | -3
COc1ccccc1CN1CC(C(=O)N2CCOCC2)CCC1=O (configuration not stated) | -2 | -2 | 2 | 0 | -6 | -2
COc1cc(OC)c(NC(=O)CCNC(=O)Cn2cnc3ccccc3c2=O)cc1Cl | -4 | 3 | 26* | 1 | -36 | 3
COc1ccccc1/C=C1\SC(=O)N(CC(=O)N(C)C2CCS(=O)(=O)C2)C1=O (configuration not stated) | -3 | 5 | 7 | 1 | -9 | -6
COc1ccc(CNCC(O)(c2ccccc2)c2ccc(Cl)cc2)cc1 (configuration not stated) | 28* | -17 | -11 | 14 | 11 | -3
CN(C)CCCNCCCNC(=O)/C(=N\O)c1ccccc1 | -17 | 33* | 4 | 1 | -4 | -7
Cc1ccccc1CSc1nnc(-c2ccncc2)o1 | 1 | -1 | -12 | 1 | 11 | -6
O=C(Nc1nc(-c2ccccn2)cs1)c1cccc(-n2cnnn2)c1 | -13 | 10 | 8 | 12 | -10 | -1
CCc1ccc(-c2nc(CN3CCC(C(=O)N4CCN(c5ccccc5)CC4)CC3)c(C)o2)cc1 | 10 | -27 | -11 | 41* | 7 | 4
CCc1nnc(NC(=O)CCC(=O)N2CCN(Cc3ccc(F)cc3)CC2)s1 | -3 | -2 | -2 | 1 | -9 | 16*
